This is part of a sample that, as a whole, favours compounds with a hit. Of some 83,000 tested, about 20% had one in any assay.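 Values shown are percent growth following 48 h exposure of cells in 96-well plates to a single concentration of compound; below 10 was considered active.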 A number with no mark means an inactive call. Active and inactive are the calls of the source.

Test systems include SK-MEL-2 melanoma; EKVX NSCLC; SN12C renal; UO-31 renal; TK-10 renal; ACHN renal; CAKI-1 renal; CCRF-CEM leukemia; MOLT-4 leukemia; SR leukemia; RPMI-8226 leukemia; OVCAR-8 ovarian; OVCAR-5 ovarian; SK-OV-3 ovarian; IGROV1 ovarian; OVCAR-3 ovarian; HS 578T breast; NCI/ADR-RES ovarian; A498 renal; OVCAR-4 ovarian.
Holding throughout (experiment): NCI-60 one-dose screen, 48 h (100 = growth as untreated, 0 = no growth, -100 = all killed)
Holding throughout (conditions): 10 µM unless noted

Take `CCCCn1c(-c2ccc(C(=O)O/N=C(\N)c3ccc4ccccc4c3)cc2)nc(-c2ccccc2)c1-c1ccccc1`: the growth in the test with SK-MEL-2 melanoma was 96.4%; in the test with EKVX NSCLC it was 75.7%; in the test with SN12C renal, 63.5%; in the test on UO-31 renal, -24.1% (active); with TK-10 renal, 86.2%; in the test on ACHN renal, -72.7% (active). Further, the growth was 32.3% with CAKI-1 renal; 40.8% in the test on CCRF-CEM leukemia; 62.8% in the test with MOLT-4 leukemia; 12.1% in the test with SR leukemia; 67.3% with RPMI-8226 leukemia; 72.2% in the test on OVCAR-8 ovarian. For the same compound, the growth with OVCAR-5 ovarian was 79.1%; in the test on SK-OV-3 ovarian it was 99%; with IGROV1 ovarian it was -61.9% (active); in the test on OVCAR-3 ovarian it was 71.7%; in the test with HS 578T breast it was 57.9%; in the test on NCI/ADR-RES ovarian it was 30.9%.
As for `Cc1cc(N2CCCCCC2)nc(NC2CCCC(Nc3ccnc4cc(Cl)ccc34)C2)n1` (stereo not given), the growth in the test with SK-MEL-2 melanoma was -82.2% (active); in the test on EKVX NSCLC it was -27.5% (active); in the test with SN12C renal, -90.7% (active); in the test on UO-31 renal, -93.5% (active); with TK-10 renal, -81.2% (active); with ACHN renal, -98.6% (active). The growth was -74.7% (active) with A498 renal; -29.2% (active) with CCRF-CEM leukemia; -51.8% (active) in the test with MOLT-4 leukemia; -65.8% (active) in the test with SR leukemia; -57% (active) in the test on RPMI-8226 leukemia; -85.3% (active) with OVCAR-8 ovarian. The growth in the test on OVCAR-5 ovarian is -24.8% (active); in the test with OVCAR-4 ovarian it was -63.9% (active); in the test on SK-OV-3 ovarian it was -82.8% (active); in the test with IGROV1 ovarian, -47.1% (active); with OVCAR-3 ovarian, -78.6% (active); in the test with HS 578T breast, -51.3% (active). Besides, the growth with NCI/ADR-RES ovarian was -72.2% (active).
In the case of `Cn1ccnc1C(=O)/C=C/c1ccc(CC(=O)Nc2ccccc2)cc1`, the growth in the test with SK-MEL-2 melanoma is 54.6%; in the test on EKVX NSCLC, 17.6%; in the test with SN12C renal it was 16.1%; in the test with UO-31 renal, 16%; in the test on TK-10 renal it was 17.6%; in the test with ACHN renal, 29%. Moreover, the growth is 44.9% with A498 renal; 2.06% (active) with CCRF-CEM leukemia; -1.23% (active) in the test with MOLT-4 leukemia; -10.7% (active) in the test on SR leukemia; -12.5% (active) in the test on RPMI-8226 leukemia; -0.35% (active) in the test with OVCAR-8 ovarian. Also, the growth in the test with OVCAR-5 ovarian is 29.6%; with OVCAR-4 ovarian, 31.4%; with SK-OV-3 ovarian it was 27.3%; with IGROV1 ovarian it was 12.7%; with OVCAR-3 ovarian it was -7.34% (active); in the test on HS 578T breast it was 37.2%. Also, the growth in the test on NCI/ADR-RES ovarian was 13.5%.
Take `Cc1cc(N2CCSCC2)nc(NC2CCCC(Nc3ccnc4cc(Cl)ccc34)C2)n1` (stereo not given): the growth is -81% (active) in the test with SK-MEL-2 melanoma; 24.1% with EKVX NSCLC; -29% (active) in the test with SN12C renal; -94% (active) in the test with UO-31 renal; -57.9% (active) in the test on TK-10 renal; -61.9% (active) in the test on ACHN renal. The growth in the test with A498 renal is 22.9%; with CCRF-CEM leukemia it was -20.5% (active); in the test with MOLT-4 leukemia, -9.85% (active); in the test with SR leukemia it was -54% (active); in the test on RPMI-8226 leukemia it was -52.6% (active); with OVCAR-8 ovarian, -20.9% (active). The growth in the test with OVCAR-5 ovarian was 29.7%; with OVCAR-4 ovarian, 16.8%; in the test with SK-OV-3 ovarian, 34.8%; with IGROV1 ovarian it was -16.1% (active); in the test on OVCAR-3 ovarian, -38.4% (active); in the test on HS 578T breast, -34.2% (active). In addition, in the test with NCI/ADR-RES ovarian, the growth was 1.15% (active).
On to `Nc1n[nH]c2ccc([C@@H]3Nc4cc5c(cc4[C@H]4C6CCC(C6)[C@@H]34)C(=O)NC5)cc12` (stereo not given in full), for which the growth in the test on SK-MEL-2 melanoma is 48.8%; with EKVX NSCLC it was 48.9%; in the test on SN12C renal, 38.4%; with UO-31 renal, 54.9%; in the test with TK-10 renal it was 89.3%; with ACHN renal it was 34.4%. Also, the growth with CAKI-1 renal is 40.5%; in the test with CCRF-CEM leukemia it was 10.5%; in the test on MOLT-4 leukemia, 14.7%; in the test with SR leukemia, 8.36% (active); in the test with RPMI-8226 leukemia it was 34.6%; in the test with OVCAR-8 ovarian, 21.5%. For the same compound, the growth in the test on OVCAR-5 ovarian is 33.1%; with OVCAR-4 ovarian, 30.7%; in the test on IGROV1 ovarian, 12.6%; in the test with OVCAR-3 ovarian it was -3.29% (active); with HS 578T breast it was 24.5%; in the test on NCI/ADR-RES ovarian, 69%.
In the case of `Nc1n[nH]c2ccc([C@@H]3Nc4ccc5[nH]ncc5c4[C@H]4C5C=CC(C5)[C@@H]34)cc12` (stereo not given in full), the growth is 46.9% in the test on SK-MEL-2 melanoma; 37.7% with EKVX NSCLC; 34.2% in the test with SN12C renal; 44.5% in the test on UO-31 renal; 67.5% with TK-10 renal; 24.4% with ACHN renal. Besides, the growth in the test on CAKI-1 renal was 35.3%; in the test on CCRF-CEM leukemia, 19.6%; in the test with MOLT-4 leukemia it was 15.1%; with SR leukemia, 11.6%; in the test with RPMI-8226 leukemia, 44.7%; in the test on OVCAR-8 ovarian, 27.1%. Besides, the growth in the test with OVCAR-5 ovarian was 29.5%; in the test with OVCAR-4 ovarian, 30.2%; with SK-OV-3 ovarian it was 42.6%; in the test on IGROV1 ovarian it was 16.6%; in the test on OVCAR-3 ovarian, 7.18% (active); with HS 578T breast it was 3.92% (active). The growth with NCI/ADR-RES ovarian was -27.5% (active).
As for `CC1C(/C=N/Nc2ccccc2)C(C#N)(C#N)C1(C#N)C#N` (stereo not given), the growth with SK-MEL-2 melanoma was 85.2%; with EKVX NSCLC, 71.8%; in the test with SN12C renal, 86.5%; in the test on UO-31 renal, 52%; in the test on TK-10 renal, 130%; in the test on ACHN renal, 44.4%. Besides, the growth in the test with A498 renal was 99.9%; in the test on CCRF-CEM leukemia, 58%; with MOLT-4 leukemia, 67%; in the test with SR leukemia it was 46.6%; in the test on RPMI-8226 leukemia it was 82%; with OVCAR-8 ovarian, 85.6%. The growth is 87.3% in the test with OVCAR-5 ovarian; 76.1% in the test on OVCAR-4 ovarian; 95.7% in the test on SK-OV-3 ovarian; 56.3% with IGROV1 ovarian; 86.2% in the test with OVCAR-3 ovarian; 87.2% in the test with HS 578T breast. For the same compound, in the test with NCI/ADR-RES ovarian, the growth is 65.1%.
Consider `Cn1nc(N)c2cc([C@@H]3Nc4ccc5[nH]ncc5c4[C@H]4C5CCC(C5)[C@@H]34)ccc21` (stereo not given in full), for which the growth in the test with SK-MEL-2 melanoma is 46.6%; in the test on EKVX NSCLC it was 47.1%; in the test on SN12C renal, 50.7%; in the test on UO-31 renal, 40.6%; in the test on TK-10 renal, 80.4%; in the test on ACHN renal, 39.6%. Further, the growth in the test on CAKI-1 renal is 40.9%; in the test on CCRF-CEM leukemia it was 16.7%; in the test with MOLT-4 leukemia, 20.1%; in the test with SR leukemia it was 14.7%; in the test with RPMI-8226 leukemia it was 47.8%; with OVCAR-8 ovarian, 38.2%. The growth in the test with OVCAR-5 ovarian is 35.1%; with OVCAR-4 ovarian, 41.4%; with SK-OV-3 ovarian it was 41.7%; with IGROV1 ovarian it was 27.3%; in the test with OVCAR-3 ovarian, -16.2% (active); in the test with HS 578T breast it was 20.6%. The growth with NCI/ADR-RES ovarian is 3.15% (active).

Source of the values: PubChem BioAssay (NCI).
